Measured values reported in PubChem BioAssay (NCI).
Compounds without any hit were thinned out: in the full panel of roughly 83,000, 20% have a hit.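 Interpretation: 100, growth as untreated; towards 0, rising growth inhibition; 0, no net growth; 0 to -100, cell death. Compounds scoring below 10 were considered active.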 A number with no mark means an inactive call. Active and inactive are the calls of the source.

System: MDA-MB-468 breast
Test: NCI-60 one-dose screen, 48 h (100 = growth as untreated, 0 = no growth, -100 = all killed)
Conditions: 10 µM unless noted

Compound	growth
COc1ccc2c(c1OC)C(=O)O[C@@H]2[C@H]1c2c(c(C#CC#Cc3ccc(F)c(F)c3)c3c(c2OC)OCO3)CCN1C	72.4%
CN1CCN(Cc2ccc(NC(=O)c3ccc(C#Cc4c(N)ncc5ccc(F)cc45)cc3)cc2C(F)(F)F)CC1	-73.6% (active)
O=c1c2ccccc2sc2c(N3CCCC3)nc3ccccc3c12	98.6%
CCc1nc2cc(/C=C/C(=O)NO)c(F)cc2c(=O)n1CCc1ccccc1	-32.9% (active)
O=S(=O)(Nc1cc(Br)c(O)c2ccccc12)c1ccc(F)cc1	-48.5% (active)
CCCCCCCCCCCCCCCCCCNC(=O)[C@H]1CSC(c2cccs2)N1 (some centres undefined)	60.8%
CC(C)=CCC[C@](C)(O)[C@H]1CC[C@]2(C)[C@@H]1CC[C@@H]1[C@@]3(C)Cc4nccnc4C(C)(C)[C@@H]3CC[C@]12C	69.4%
Cc1ccc(C)c2c1sc1nc(N3CCOCC3)c(C#N)c(=O)n12	86.9%
CCCCCCCC/C=C\CCCCCCCCOc1ccccc1CC(=O)NCC[N+]1(C)CCOCC1	65.3%
O=C(Cc1ccc(/C=C/C(=O)c2ncc[nH]2)cc1)Nc1ccccc1	22.2%
COc1cc(C2C3=C(COC3=O)Nc3c2ccc2c3CCCC2)cc2c1OCO2 (centres undefined)	-6.39% (active)
Cc1ccc(Nc2cc(N)nc(N)n2)cc1	92.2%
Cc1cc(N2CCCC2)nc(N(CCNc2ccnc3cc(Cl)ccc23)Cc2ccco2)n1	13.3%
COc1cc(-c2cc(/C=C3\CCCCC3=O)[nH]n2)cc(OC)c1OC	85.2%
